Each structure is given as a SMILES string. The panel holds about 83,000 compounds, 20% with a hit somewhere; the sample as a whole holds those more often.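 96-well plates, one dose, 48 hours. Percent growth reported; active if below 10.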 Unmarked numbers belong to inactive results. Active and inactive are the calls of the source.

For this test, the system named is NCI-H226 lung. The experiment in a line: NCI-60 one-dose screen, 48 h (100 = growth as untreated, 0 = no growth, -100 = all killed). Conditions: 10 µM.
As to `CCOC(=O)c1cc(-c2ccccc2)nc(N)n1`, the growth was 89.5%.
In the case of `COc1cc(C)c2sc3ccccc3c(=O)c2c1NCCN(C)C`, the growth is 74%.
Take `C/C=C\COc1cc(C)c(Cl)cc1Cl`: the growth is 87.5%.
The result for `NC(N)=NS(=O)(=O)c1ccc(Nc2ccc3nnc(-c4ccncc4)n3n2)cc1` reads 96.5%; that for `COc1ccc(C2C=C(c3ccc(Cl)c(Cl)c3)N=C3SC(C)=CN32)cc1` (stereo unspecified), 86.5%.
Under `CC(=O)OC1Oc2ccccc2-c2oc(=O)c(-c3ccc(F)cc3)cc21` (stereo unspecified) stands 91.9%.
`CS(=O)(=O)Nc1ccc(Nc2c3ccccc3nc3cc(Cl)ccc23)cc1`: the growth is -4.26% (active).
As for `COc1cc2nc(Sc3sc(N)nc3C)n(-c3ccc(Oc4ccccc4)cc3)c(=O)c2cc1OC`, the growth is 89.7%.
The result for `CCOC(=O)c1sc(NC(=O)c2cc(OC)c(OC)c(OC)c2)nc1C` reads 88.8%.
Under `O=C(Nc1ccc(OCc2nnc(-c3ccccc3)o2)c(F)c1)Nc1ccc(Cl)c(Cl)c1` stands 72.3%.
Turning to `COc1ccc(/C=C2\SC(=S)N(CCCN3CCOCC3)C2=O)c(OC)c1`, the growth is -99.3% (active).
Take `CCSc1nc2c([nH]1)c(=O)n(C)c(=S)n2C`: the growth is 117%.
Under `CCNC(=S)NN` stands 99.1%; under `COc1ccc(-c2ccc(-c3ccc(C(=N)N)c(F)c3)s2)cc1`, -41% (active); under `O=C(c1ccc(Cl)cc1)c1no[n+]([O-])c1C(=O)c1ccc(Cl)cc1`, 102%.
Under `COc1cccc2c1O/C(=C\c1ccc([N+](=O)[O-])s1)C2=O` stands 97.1%.

These data come from PubChem BioAssay (NCI).
